# According to ChEMBL document CHEMBL3433997, “St. Jude Leishmania screening dataset” (2016):
# Target: Solute carrier family 2, facilitated glucose transporter member 1 (Homo sapiens) (UniProt P11166)
# Assay: ST_JUDE_LEISH: Cytotoxicity at 2uM final concentration against transgenic Leishmania Mexicana promastigotes LmGLUT1 that are glucose transport deficient and complemented with the human glucose transporter GLUT1. Activity is measured by DNA content using SYBR green in vitro
# Assay type: functional
# Chain of Solute carrier family 2, facilitated glucose transporter member 1 (Homo sapiens) (P11166 whole entry): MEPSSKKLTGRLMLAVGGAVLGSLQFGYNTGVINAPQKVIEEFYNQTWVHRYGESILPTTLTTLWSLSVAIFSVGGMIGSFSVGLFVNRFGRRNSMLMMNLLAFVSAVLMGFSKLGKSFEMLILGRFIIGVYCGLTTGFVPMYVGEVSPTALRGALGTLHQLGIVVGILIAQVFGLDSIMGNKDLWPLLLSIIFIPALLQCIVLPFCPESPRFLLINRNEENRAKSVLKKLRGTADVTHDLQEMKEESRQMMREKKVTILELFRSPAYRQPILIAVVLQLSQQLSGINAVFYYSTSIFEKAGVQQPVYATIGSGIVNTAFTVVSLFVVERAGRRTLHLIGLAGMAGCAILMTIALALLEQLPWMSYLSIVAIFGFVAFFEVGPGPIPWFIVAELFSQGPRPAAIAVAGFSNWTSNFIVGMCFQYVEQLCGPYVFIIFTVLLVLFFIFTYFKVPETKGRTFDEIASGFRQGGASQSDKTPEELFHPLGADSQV
row,Compound,inhibition
1,CN(C)c1ccc(C=Cc2nc(=O)c3ccccc3o2)cc1,1.38%
2,CCNc1cc(CCCC(=O)OCC)nc(Nc2ccc(C)cc2)n1,10.3%
3,Cc1nnc2c(NC(=O)NC(C)C)cc3cc(-c4ccc(CN5CCCCC5)cc4)ccc3n12,56%
4,COc1cc(NC(=O)/C=C/c2cc(F)cc(F)c2F)cc(OCCN2CCN(CCN3CCOCC3)CC2)c1,3.46%
5,COc1cccc(CCNCCCCCCNCCc2ccc(Cl)cc2)c1,2.26%
6,CCCCCCCN1CC[C@@H](CCCc2ccnc3ccc(OCCCCN/C(N)=N/O)cc23)[C@@H](CC)C1,4.19%
7,CN1CCN(CCCNCc2cccc(-c3ccc(CNCCc4ccccc4)cc3)c2)CC1,2.41%
8,CS(=O)(=O)Nc1ccc(-c2ccc3ccnc(N)c3c2)cc1,7.57%
9,COc1ccc2nccc(NCC3(O)CCC(NCc4ccc5c(n4)NC(=O)CS5)CC3)c2n1 (stereo not given),4.33%
10,Cc1ccc2[nH]c(C)cc(=NN=Cc3cccc(F)c3)c2c1,5.05%
11,CN(C)CCN1CCN(Cc2cccc(-c3csc(-c4nc5ccccc5[nH]4)c3)c2)CC1,0.51%
12,CN1CCCC(CN2CCN(Cc3cccc(-c4csc(-c5nc6ccccc6[nH]5)c4)c3)CC2)C1 (stereo not given),3.41%
13,COc1cc(NC(=O)c2ccc3oc4ccccc4c3c2)ccc1OCCN1CCCCC1,-0.45%
14,COc1ccccc1CN1CCC(NC(=O)c2ccc(-c3cccc(Cl)c3)s2)CC1,8.99%
15,CCOc1ccc2[nH]c(C)cc(=NN=Cc3ccccc3F)c2c1,4%
16,CC(=O)Nc1cccc(C(=O)Nc2ccc(-c3cccc(-c4nc5cc(C(F)(F)F)ccc5[nH]4)c3)cc2)c1,2.13%
17,O=C(NC1CCN(CCN2CCC(c3cn(CCO)c4ccccc34)CC2)CC1)c1ccc(-c2ccc(C(F)(F)F)cc2)cc1,-1.51%
18,COc1cccc(NC(=O)Nc2c(-c3cccc(C(F)(F)F)c3)c(C(F)(F)F)nn2C)c1,0.7%
19,N#Cc1cccc(C(=O)Nc2cccc(-c3ccc(C(=O)NCCCN4CCOCC4)cc3)c2)c1,6.85%
20,CN1CCN(c2ccnc3ccc(NC(=O)Cc4ccc(Br)c5ccccc45)cc23)CC1,0.81%

row,Compound,inhibition
1,CNC(=O)c1cc(Nc2nnc(-c3ccc(C)c(S(=O)(=O)NC4CCCCC4)c3)c3ccccc23)ccc1OC,4%
2,COc1ccc2ncc(F)c(CCN3CCC(NCc4cc(F)c5c(c4)OCCO5)CC3)c2n1,14.4%
3,O=C(NCc1ccc(Cl)c(Cl)c1)c1cc(CNC2CCNCC2)ccc1O,0.91%
4,O=C(NCCCCN1CCC(c2ccc(OC(F)(F)F)cc2)CC1)c1ccc(NC(=O)c2ccc(Cl)cc2)cc1,-1.27%
5,CCN(CC)/C(=N/C(=N)Nc1ccc(C)cc1)NCCCCCCN/C(=N\C(=N)Nc1ccc(C)cc1)N(CC)CC,7.79%
6,CN1N=C2c3ccccc3CCC2C1c1ccc(C#N)cc1 (stereo not given),12.4%
7,COC(=O)[C@@H](NC(=O)[C@H](CC(C)C)Nc1ccc(C#N)c2ccccc12)c1ccc(O)cc1,1.02%
8,NC(=S)Cc1ccc2c(c1)OCO2,-0.08%
9,C=C(C)CSc1nc2c(c(=O)n1CCc1ccccc1)C1(CCCC1)Cc1ccccc1-2,5.95%
10,CN1CCCc2ccc(NC(=O)c3cnc(-c4ccccc4)cn3)cc21,0.24%
11,Oc1ccc(Br)cc1C(O)CNCc1ccccc1OCc1ccccc1 (stereo not given),2.85%
12,Cc1[nH]c(C)c(-c2cc3ccccc3o2)c(=O)c1Cl,0.9%
13,Oc1cccc2ccc(Nc3ccccn3)nc12,0.94%
14,COc1cc2nccc(Nc3cc(C)cc(O)c3)c2cc1OC,2.64%
15,CCN1CCC(N(Cc2ccc(-c3ccc(C(F)(F)F)cc3)cc2)C(=O)Cn2c(CCc3cccc(F)c3F)cc(=O)c3ccc(OCc4ccccc4)cc32)CC1,3.79%
16,O=C(NCc1cccc(C(F)(F)F)c1)c1ccc(-c2nc3cc(F)c(F)cc3[nH]2)cc1,1.11%
17,O=C(Nc1ccccc1Br)c1cn(-c2ccccc2)nc1-c1cccc([N+](=O)[O-])c1,10.6%
18,CCCN(CCCCNC(=O)c1ccc(-c2cccnc2)cc1)C1CCc2c(O)cccc2C1 (stereo not given),3.63%
19,CCOc1cc(C(=O)NC2CCN(Cc3ccccc3)CC2)ccc1-c1nc2cc(Cl)c(F)cc2[nH]1,3.61%
20,CON=Cc1ccn(-c2ccc(O)c3c2C[C@H]2C[C@H]4[C@H](N(C)C)C(O)=C(C(N)=O)C(=O)[C@@]4(O)C(O)=C2C3=O)c1,5.15%

# Target: Hexose transporter 1 (Plasmodium falciparum) (UniProt O97467)
# Assay: ST_JUDE_LEISH: Cytotoxicity at 2uM final concentration against transgenic Leishmania Mexicana promastigotes LmPfHT that are glucose transport deficient and complemented with the Plasmodium falciparum hexose transporter. Activity is measured by DNA content using SYBR green in vitro
# Assay type: functional
row,Compound,inhibition
1,CN(C)c1ccc(C=Cc2nc(=O)c3ccccc3o2)cc1,3.22%
2,CCNc1cc(CCCC(=O)OCC)nc(Nc2ccc(C)cc2)n1,13%
3,Cc1nnc2c(NC(=O)NC(C)C)cc3cc(-c4ccc(CN5CCCCC5)cc4)ccc3n12,10.5%
4,COc1cc(NC(=O)/C=C/c2cc(F)cc(F)c2F)cc(OCCN2CCN(CCN3CCOCC3)CC2)c1,1.58%
5,COc1cccc(CCNCCCCCCNCCc2ccc(Cl)cc2)c1,2.74%
6,CCCCCCCN1CC[C@@H](CCCc2ccnc3ccc(OCCCCN/C(N)=N/O)cc23)[C@@H](CC)C1,2.68%
7,CN1CCN(CCCNCc2cccc(-c3ccc(CNCCc4ccccc4)cc3)c2)CC1,3.07%
8,CS(=O)(=O)Nc1ccc(-c2ccc3ccnc(N)c3c2)cc1,7.12%
9,COc1ccc2nccc(NCC3(O)CCC(NCc4ccc5c(n4)NC(=O)CS5)CC3)c2n1 (stereo not given),3.51%
10,Cc1ccc2[nH]c(C)cc(=NN=Cc3cccc(F)c3)c2c1,7%
11,CN(C)CCN1CCN(Cc2cccc(-c3csc(-c4nc5ccccc5[nH]4)c3)c2)CC1,2.44%
12,CN1CCCC(CN2CCN(Cc3cccc(-c4csc(-c5nc6ccccc6[nH]5)c4)c3)CC2)C1 (stereo not given),1.68%
13,COc1cc(NC(=O)c2ccc3oc4ccccc4c3c2)ccc1OCCN1CCCCC1,1.28%
14,COc1ccccc1CN1CCC(NC(=O)c2ccc(-c3cccc(Cl)c3)s2)CC1,8.66%
15,CCOc1ccc2[nH]c(C)cc(=NN=Cc3ccccc3F)c2c1,4.47%
16,CC(=O)Nc1cccc(C(=O)Nc2ccc(-c3cccc(-c4nc5cc(C(F)(F)F)ccc5[nH]4)c3)cc2)c1,0.32%
17,O=C(NC1CCN(CCN2CCC(c3cn(CCO)c4ccccc34)CC2)CC1)c1ccc(-c2ccc(C(F)(F)F)cc2)cc1,3.18%
18,COc1cccc(NC(=O)Nc2c(-c3cccc(C(F)(F)F)c3)c(C(F)(F)F)nn2C)c1,1.76%
19,N#Cc1cccc(C(=O)Nc2cccc(-c3ccc(C(=O)NCCCN4CCOCC4)cc3)c2)c1,5.61%
20,CN1CCN(c2ccnc3ccc(NC(=O)Cc4ccc(Br)c5ccccc45)cc23)CC1,0.37%

row,Compound,inhibition
1,CNC(=O)c1cc(Nc2nnc(-c3ccc(C)c(S(=O)(=O)NC4CCCCC4)c3)c3ccccc23)ccc1OC,3.11%
2,COc1ccc2ncc(F)c(CCN3CCC(NCc4cc(F)c5c(c4)OCCO5)CC3)c2n1,20.5%
3,O=C(NCc1ccc(Cl)c(Cl)c1)c1cc(CNC2CCNCC2)ccc1O,5.71%
4,O=C(NCCCCN1CCC(c2ccc(OC(F)(F)F)cc2)CC1)c1ccc(NC(=O)c2ccc(Cl)cc2)cc1,0.81%
5,CCN(CC)/C(=N/C(=N)Nc1ccc(C)cc1)NCCCCCCN/C(=N\C(=N)Nc1ccc(C)cc1)N(CC)CC,5.77%
6,CN1N=C2c3ccccc3CCC2C1c1ccc(C#N)cc1 (stereo not given),9.98%
7,COC(=O)[C@@H](NC(=O)[C@H](CC(C)C)Nc1ccc(C#N)c2ccccc12)c1ccc(O)cc1,0.76%
8,NC(=S)Cc1ccc2c(c1)OCO2,-0.33%
9,C=C(C)CSc1nc2c(c(=O)n1CCc1ccccc1)C1(CCCC1)Cc1ccccc1-2,5.36%
10,CN1CCCc2ccc(NC(=O)c3cnc(-c4ccccc4)cn3)cc21,0.87%
11,Oc1ccc(Br)cc1C(O)CNCc1ccccc1OCc1ccccc1 (stereo not given),3.54%
12,Cc1[nH]c(C)c(-c2cc3ccccc3o2)c(=O)c1Cl,1.79%
13,Oc1cccc2ccc(Nc3ccccn3)nc12,2.29%
14,COc1cc2nccc(Nc3cc(C)cc(O)c3)c2cc1OC,3.99%
15,CCN1CCC(N(Cc2ccc(-c3ccc(C(F)(F)F)cc3)cc2)C(=O)Cn2c(CCc3cccc(F)c3F)cc(=O)c3ccc(OCc4ccccc4)cc32)CC1,3.24%
16,O=C(NCc1cccc(C(F)(F)F)c1)c1ccc(-c2nc3cc(F)c(F)cc3[nH]2)cc1,-2.13%
17,O=C(Nc1ccccc1Br)c1cn(-c2ccccc2)nc1-c1cccc([N+](=O)[O-])c1,10.4%
18,CCCN(CCCCNC(=O)c1ccc(-c2cccnc2)cc1)C1CCc2c(O)cccc2C1 (stereo not given),2.13%
19,CCOc1cc(C(=O)NC2CCN(Cc3ccccc3)CC2)ccc1-c1nc2cc(Cl)c(F)cc2[nH]1,2.49%
20,CON=Cc1ccn(-c2ccc(O)c3c2C[C@H]2C[C@H]4[C@H](N(C)C)C(O)=C(C(N)=O)C(=O)[C@@]4(O)C(O)=C2C3=O)c1,4.25%
